Results on 54 compounds are retold here after ChEMBL document CHEMBL4513216, “Probing the Open Global Health Chemical Diversity Library for Multistage-Active Starting Points for Next-Generation Antimalarials” (ACS Infect Dis, 2020).

Molecules are shown by their SMILES. About 8,600 (12%) of roughly 69,000 compounds showed an effect of 50% or more. The entries come from a sample that favours strong results as a whole.

This assay deals with Plasmodium berghei. As to the kind of experiment: Screen against P. berghei liver stage (PbLuc), transformed with Luciferase, at 10uM. In kind it is functional, HepG2. The following applies: tested at 10 uM.
Turning to `NCC1CN(c2nc(-c3cccnc3)nc3c2CCNCC3)CCO1` (centres undefined), the INHIBITION is listed as 7.43%.
On to `CCc1nc(CN2CCCN(C(=O)c3cnc(C)cn3)CC2)cs1`, for which the INHIBITION is reported as 10.733%.
Then `CN(C)C(=O)[C@H]1C[C@H]2OCC[C@H]2N(Cc2ccc(F)cc2)C1`, with 53.2%.
Then `CC(NCc1cn(CCC(N)=O)c2ccccc12)c1nncn1C` (centres undefined), with 32.7%.
On to `O=C1CCCCN1CCc1nc(C2(c3ccc(F)cc3)CCOC2)no1` (centres undefined), for which the INHIBITION is recorded as -15.5%.
With `COc1c(C)cnc(CN2CCCCC2Cn2nc(C)nc2C)c1C` (centres undefined) the figure was 6.14%; with `Cc1ccccc1OCCC(=O)NC(C)c1nnc2n1CCCCC2` (centres undefined), 28.8%; with `Cc1cc(NC(N)=O)ccc1C(=O)N(C)C`, 61%.
With `Cc1cc2ccccc2n1CC(=O)N[C@@H](C)C(=O)O` the figure was 4.93%.
In the case of `Cc1nc(CN(C)C(=O)c2cccc(CC3CCNCC3)c2)no1`, the INHIBITION is recorded as 34%.
On to `COc1cccc(CN2C[C@@H]3COC[C@]3(COCc3ccccn3)C2)c1`, for which the INHIBITION was determined as 53.2%.
Then `CSCC(C)(O)CNC(=O)c1cc(Cl)ccc1Cl` (centres undefined), with -21.3%; and `COc1ncccc1CNC(=O)c1cnc(C)cn1`, with -7.7%; and `CC(=O)N1CCC2(CC1)c1ncc(-c3ccccc3)n1CCN2C`, with 43%.
Then `Cc1cc(NC(=O)NCC(c2ccccc2)N2CCOCC2)n(C)n1` (centres undefined), with -2.53%; and `c1csc(CNCC2COCc3c(-c4ccoc4)nnn3C2)n1` (centres undefined), with 13.1%.
Then `CCOC(=O)CNc1nc(COC)nc2c1cnn2C`, with -4.23%; and `Cn1nnc2c1CCN(CC1CC1)C2COCc1ccccc1` (centres undefined), with 39.8%.
`NC(=O)c1cc2c(nc1Oc1cccc(CN3CCCC3)c1F)CCC2`: the INHIBITION was 62.1%.
With `NC(=O)c1csc(N2C[C@@H](CN3CCC(O)CC3)[C@@H](CO)C2)n1`, the INHIBITION is given as 19.6%.
With `O=C(NCC1(O)CCC1)c1c(O)cc(F)cc1F` the figure was 59.5%; with `Cc1ccc(CC(=O)N2CCCC(c3nccs3)C2)cn1` (centres undefined), 3.4%.
With `CC1=Nc2c(c(=O)[nH]n2C2CCCCC2)C(c2cccnc2)S1` (centres undefined) the figure was 14.2%; with `Cc1ccoc1C(=O)NCCOc1ccc(C(F)(F)F)cn1`, 31.7%; with `Cn1cc(C2CCCN2C(=O)c2ccc(OCC3CC3)nc2)cn1` (centres undefined), -27%.
As for `CCOC(=O)N[C@H]1C[C@@H](C(=O)NCc2cccc(Cl)c2)N(C)C1`, the INHIBITION turned out to be -0.71%.
Then `CC(=O)c1cccc(NC(=O)Cn2cc(-c3ccccc3)ncc2=O)c1`, with 17%.
With `COc1c(C)cnc(CN(C)C2CCN(C3CCOCC3)CC2)c1C` the figure was 7.24%.
With `COCCC(=O)N1CCC2(CN(Cc3cccc(F)c3)C2)C1` the figure was 4.27%; with `Cc1noc([C@@H]2C[C@H]3OCC[C@H]3N(Cc3cc(C)c(C)o3)C2)n1`, 57.9%.
Take `N#Cc1cn(C2CC2)c(=O)n(CC(O)c2ccc(Cl)cc2)c1=O` (centres undefined): the INHIBITION is given as 9.1%.
With `CC1CCN(CCNC(=O)c2scnc2Cl)CC1` the figure was 40.2%.
Then `Cn1cc(N2CC3(COCCN(Cc4nccs4)C3)OCC2=O)cn1` (centres undefined), with 56.7%.
With `CC(=O)N1CCC(Cc2cnc(C(=O)N3CCCC3)cn2)C1` (centres undefined) the figure was 7.52%; with `Cc1cc(C)n(CC(C)CNC(=O)NCc2csc(C)n2)n1` (centres undefined), 35.4%; with `Cc1cc(C(=O)N2CCCCC2c2nc(C)cs2)[nH]n1` (centres undefined), 35.7%.
In the case of `O=C(NCC1CCOCC1)c1cc(-c2cccnc2)c2cnccc2n1`, the INHIBITION was determined as -4.87%.
With `CN(C)S(=O)(=O)c1ccc2c(c1)N(Cc1nccn1C)CCC2` the figure was 41.4%; with `CC(=O)N1CCC2(CCN(C(=O)c3ccc(Cl)c(C(F)(F)F)c3)CC2)C1`, 51.2%.
Then `CCC(CC)C(=O)N1CCCc2c(cnn2C)C1`, with 31.9%.
Then `CS(=O)(=O)CCC(=O)Nc1ccsc1`, with -120%; and `O=c1[nH]c2cc3c(cc2cc1CN1CCCC1c1ccccn1)CCC3` (centres undefined), with 56.5%; and `CC(C)c1ccc(OCC(=O)N2CCOCC2c2ncon2)cc1` (centres undefined), with -50.8%.
For `CC(C)c1nc(CN2CCCC2Cn2cccn2)no1` (centres undefined), the INHIBITION is recorded as 19.6%.
With `O=C(N1CCOCC1)N1CCc2ncc(CN3CCCCC3)n2CC1` the figure was 15.9%.
Then `Cc1ccc(N2CCCC(NCc3ccc(-n4ccnc4)cc3)C2)nn1` (centres undefined), with 11.5%; and `CCS(=O)(=O)N1Cc2[nH]nc(COCc3cccnc3)c2C1`, with 58.3%.
Consider `CC(=O)Nc1nc(CN2CCOC(Cn3cncn3)C2)cs1` (centres undefined), for which the INHIBITION turned out to be 11.6%.
With `COc1ccc(COCC(O)CN2CCC(c3ccn[nH]3)CC2)cc1` (centres undefined), the INHIBITION is listed as 44.1%.
Take `COCc1ccc(C(=O)N2CCN(CC(C)O)CC2)cc1` (centres undefined): the INHIBITION came out at -7.81%.
Then `COCC(=O)N[C@H](C(=O)NC(C)c1cccc(C)c1C)C(C)C` (some centres undefined), with 28.7%.
With `O=C1NC(C(=O)NCc2cccnc2Oc2ccc(F)cc2F)CO1` (centres undefined) the figure was 9.52%.
With `Cc1cccc(-c2nc3cc(S(=O)(=O)N4CCCC4)ccc3n2C)n1` the figure was -7.53%; with `CCn1nc(C)c(CNC(=O)c2nnc3ccc(Cl)cc3n2)c1C`, 73.1%.
